Measurements reported in PubChem BioAssay (EPA / NIEHS).
Several values for one entry are separate records, joined by “and”; a condition that tells them apart may be missing. Equal values may be shown once. Activity calls are given as the source filed them. How the source made its calls: active means hit-call score of the fitted dose curve at least 0.9, where 1 is the maximum; inactive means score below 0.9.

Read-out: Tissue plasminogen activator (tPA), PLAT (gene 5327)
Assay: BSK_BE3C_tPA: BioMAP Diversity Plus: BE3C Assay for Tissue plasminogen activator (tPA) Biomarker Activity (AID 2283041);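 on outcome: tPA level quantified by ELISA one day after compound addition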
Details: primary human bronchial epithelial cells; actives raise or lower the signal
Experimental: BSK_BE3C is a cell-based, multiplexed-readout assay that uses bronchial epithelial cell, a human lung primary cell, with measurements taken at 24 hours after chemical dosing in a 96-well plate.BSK_BE3C_tPA is an assay component measured in the BSK_BE3C assay. It measures tPA antibody related to regulation of gene expression using ELISA technology.Data from the assay component BSK_BE3C_tPA was analyzed into 1 assay endpoint. This assay endpoint, BSK_BE3C_tPA, was analyzed with bidirectional fitting relative to DMSO as the negative control and baseline of activity. Using a type of binding reporter, gain or loss-of-signal activity can be used to understand changes in the signaling as they relate to the gene PLAT. Furthermore, this assay endpoint can be referred to as a primary readout, because this assay has produced multiple assay endpoints where this one serves a signaling function. To generalize the intended target to other relatable targets, this assay endpoint is annotated to the protease intended target family, where the subfamily is serine protease.
The levels of cell surface (or secreted, indicated by the prefix "s") biomarker endpoints were measured by ELISA. Overt cytotoxicity to cells in confluent adherent cultures (all systems other than the BT system) was assessed by measuring total protein levels using sulforhodamine B (SRB) staining in parallel cultures at the time of biomarker measurements, indicated as SRB endpoints. For proliferation assays for adherent cell types, individual cell types are cultured at sub-confluence and relative cell numbers quantified by SRB staining at time points optimized for each system (48 h: 3C and CASM3C systems; 72 h: BT and HDF3CGF systems; 96 h: SAg system). SRB was performed by staining cells with 0.1% SRB after fixation with 10% TCA and reading wells at 560 nm.Viability and proliferation of PBMC (T cells) was quantified by Alamar Blue reduction for the SAg and BT systems. For PBMC viability (referred to as PBMC Cytotoxicity within the assay endpoint names), cells were plated (75,000/well in a 96-well plate) and then chemical samples added for 1 h before addition of activators, SEB and TSST-1 (20 ng/mL final concentration each). Cells were incubated for 90 h. Then, Alamar Blue (20 uL/well) (Invitrogen, Cat DAL1100) was added for 6 h, and the plates were read with a fluorescence microplate reader at 546/580 nm (excitation/emission). For PBMC proliferation, cells were plated and activated as above but incubated for only 16 h prior to addition of Alamar Blue. Plates were read after 6 h.

**Q.** With C=CC(=O)OCC(Br)CBr (stereo unspecified) as the molecule, how does the outcome read?
**A.** inactive

**Q.** For CCCCC/C=C\C/C=C\CCCCCCCC(=O)OC, which outcome is on record?
**A.** inactive

**Q.** For C/C=C\C/C=C/CCCCCCCCOC(C)=O, which outcome is on record?
**A.** inactive

**Q.** Which outcome does the source give for C#CC1(O)CC[C@H]2[C@@H]3CCC4=CCCC[C@@H]4[C@H]3CC[C@@]21C (stereo partly specified) here?
**A.** inactive

**Q.** For CCOc1nc(F)cc2nc(S(=O)(=O)Nc3c(Cl)cccc3C(=O)OC)nn12, which outcome is on record?
**A.** inactive

**Q.** Which outcome does the source give for CCCCC(CC)COCC1CO1 (stereo unspecified) here?
**A.** inactive

**Q.** How did the AC50 turn out when O=C(Cl)c1cc(C(=O)Cl)cc(C(=O)Cl)c1 was run?
**A.** 31.8 µM (active)

**Q.** How did the outcome turn out when c1ccc2c(c1)ccc1ncccc12 was run?
**A.** inactive

**Q.** With COCc1c(C(C)C)nc(C(C)C)c(/C=C/[C@@H](O)C[C@@H](O)CC(=O)O)c1-c1ccc(F)cc1 as the molecule, how does the outcome read?
**A.** inactive

**Q.** With C=CC=CC=CCCCCC as the molecule, how does the outcome read?
**A.** inactive

**Q.** For O=C(Nc1ccccc1SSc1ccccc1NC(=O)c1ccccc1)c1ccccc1, which outcome is on record?
**A.** inactive

**Q.** With O=Nc1ccc(O)cc1 as the molecule, how does the outcome read?
**A.** inactive

**Q.** With CCCCC(CC)COC(=O)c1ccccc1O (stereo unspecified) as the molecule, how does the outcome read?
**A.** inactive

**Q.** With CC(C)(c1cc(Br)c(OCCO)c(Br)c1)c1cc(Br)c(OCCO)c(Br)c1 as the molecule, how does the outcome read?
**A.** inactive

**Q.** c1ccc2c(c1)ccc1cc3c(ccc4ccccc43)cc12 was tested. Which outcome did it give?
**A.** inactive

**Q.** For CCCCCCCCCCCCCCCC[N+](C)(C)CC, which AC50 is on record?
**A.** 0.797 µM (active)

**Q.** Which outcome does the source give for CCO[Si](CCCN=C=O)(OCC)OCC here?
**A.** inactive

**Q.** With CCOC(=O)c1ccccc1C(=C1C=C(Br)C(=O)C(Br)=C1)c1cc(Br)c(O)c(Br)c1 as the molecule, how does the AC50 read?
**A.** 2.55 µM (active) and 2.71 µM (active)

**Q.** CCCCNc1ccc(NCCCC)c2c1C(=O)c1ccccc1C2=O was tested. Which outcome did it give?
**A.** inactive

**Q.** Which AC50 does the source give for C=CCOc1c(Br)cc(Br)cc1Br here?
**A.** 8.88 µM (active)

**Q.** Which outcome does the source give for CCCCCCCCc1ccc(Nc2ccc(CCCCCCCC)cc2)cc1 here?
**A.** inactive

**Q.** How did the outcome turn out when O=C1CCCN1CCO was run?
**A.** inactive

**Q.** With C=C[Si](OC(C)=O)(OC(C)=O)OC(C)=O as the molecule, how does the outcome read?
**A.** inactive

**Q.** O=C(c1ccc(O)cc1)c1ccc(O)cc1O was tested. Which outcome did it give?
**A.** inactive

**Q.** Which outcome does the source give for COc1ccc2nc(N)sc2c1 here?
**A.** inactive

**Q.** With CN1C(=O)N(C)C(O)C1O (stereo unspecified) as the molecule, how does the outcome read?
**A.** inactive

**Q.** For CC1OC1C1CCC2(C)OC2C1 (stereo unspecified), which outcome is on record?
**A.** inactive

**Q.** c1ccc(-c2ccccn2)nc1 was tested. Which outcome did it give?
**A.** inactive

**Q.** For C=CCOCC(O)CCl (stereo unspecified), which outcome is on record?
**A.** inactive

**Q.** With Nc1ccc(N)c(Cl)c1 as the molecule, how does the outcome read?
**A.** inactive

**Q.** With O=c1c2ccccc2oc2ccccc12 as the molecule, how does the outcome read?
**A.** inactive

**Q.** Which outcome does the source give for CC(C)C(=O)C(C)C here?
**A.** inactive

**Q.** How did the outcome turn out when CCO[Si](C)(OCC)OCC was run?
**A.** inactive

**Q.** N#[N+]c1ccc2c(S(=O)(=O)[O-])cccc2c1O was tested. Which outcome did it give?
**A.** inactive

**Q.** For S=C(NC1CCCCC1)NC1CCCCC1, which outcome is on record?
**A.** inactive

**Q.** For CO[Si](OC)(OC)c1ccccc1, which outcome is on record?
**A.** inactive
